Data as given in PubChem BioAssay (NCI).
About 83,000 compounds went through this panel and 20% of them were active in at least one assay; those are over-represented in the sample as a whole.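 For each line, cells grew in 96-well plates with the test compound present at a single concentration for 48 hours.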 Activity calls are given as the source filed them. The calls were made as follows: active = growth percent below 10; inactive = the rest.

Experiments:
Test in all cases: NCI-60 one-dose screen, 48 h (100 = growth as untreated, 0 = no growth, -100 = all killed)
Settings in all cases: 10 µM unless noted
SK-MEL-2 melanoma = test system: SK-MEL-2 melanoma
EKVX NSCLC = test system: EKVX NSCLC
SN12C renal = test system: SN12C renal
UO-31 renal = test system: UO-31 renal
TK-10 renal = test system: TK-10 renal
ACHN renal = test system: ACHN renal
A498 renal = test system: A498 renal
CCRF-CEM leukemia = test system: CCRF-CEM leukemia
MOLT-4 leukemia = test system: MOLT-4 leukemia
SR leukemia = test system: SR leukemia

Measured: growth

Cc1nc(C)c(C)nc1C
inactive: SK-MEL-2 melanoma 97.9% | EKVX NSCLC 109% | SN12C renal 101% | UO-31 renal 93.4% | TK-10 renal 95.7% | ACHN renal 114% | A498 renal 102% | CCRF-CEM leukemia 89.5% | MOLT-4 leukemia 99.8% | SR leukemia 108%

CC(C)CSc1nc(Nc2ccccc2)c(C#N)c(-c2ccc(F)cc2)n1
active: SN12C renal -26% | UO-31 renal -3.98% | TK-10 renal -22.9% | ACHN renal -43.2% | A498 renal -0.717% | SR leukemia -11.1%
inactive: SK-MEL-2 melanoma 78.8% | EKVX NSCLC 23.2% | CCRF-CEM leukemia 31.1% | MOLT-4 leukemia 65.5%

C[C@H]1[C@H](C)CC[C@]2(C(=O)OCCOCCOCC[P+](c3ccccc3)(c3ccccc3)c3ccccc3)CC[C@]3(C)C(=CC[C@@H]4[C@@]5(C)CC[C@H](OC(=O)C(Cl)Cl)C(C)(C)[C@@H]5CC[C@]43C)[C@H]12
active: SK-MEL-2 melanoma -21.5% | EKVX NSCLC -3.78% | SN12C renal -6.85% | UO-31 renal 3.95% | ACHN renal -1.41% | A498 renal 6.28% | CCRF-CEM leukemia 7.44% | MOLT-4 leukemia -6.91% | SR leukemia -33.5%
inactive: TK-10 renal 12.7%

O=C(Nc1nc(-c2ccccc2Cl)cs1)c1cc(-c2ccc(Br)cc2)nc2ccccc12
inactive: SK-MEL-2 melanoma 26.6% | EKVX NSCLC 35.6% | SN12C renal 69.9% | UO-31 renal 42% | TK-10 renal 49.4% | ACHN renal 49.7% | A498 renal 22.6% | CCRF-CEM leukemia 44.9% | MOLT-4 leukemia 37.2% | SR leukemia 53%

Cc1nccc2c3ccc(OCc4cn(-c5ccccc5)nn4)cc3n(CCCc3ccccc3)c12
inactive: SK-MEL-2 melanoma 91.7% | EKVX NSCLC 69.9% | SN12C renal 75.6% | UO-31 renal 54.6% | TK-10 renal 71.6% | ACHN renal 72% | A498 renal 53.8% | CCRF-CEM leukemia 77.4% | MOLT-4 leukemia 35.3% | SR leukemia 33.5%

CC(=O)ON1CCCC(P(=O)(OCOC(=O)C(C)(C)C)OCOC(=O)C(C)(C)C)C1=O (stereo not given)
active: SK-MEL-2 melanoma 9.04% | EKVX NSCLC 9.78% | SN12C renal -1.1% | UO-31 renal -8.25% | TK-10 renal 1.68% | ACHN renal 6.57% | A498 renal -8.06% | CCRF-CEM leukemia -7.6% | MOLT-4 leukemia -25.4% | SR leukemia -22.3%

CN(C)C1=NCCN1
inactive: SK-MEL-2 melanoma 81.5% | EKVX NSCLC 103% | SN12C renal 104% | UO-31 renal 96.2% | TK-10 renal 93.6% | ACHN renal 111% | A498 renal 107% | CCRF-CEM leukemia 90.2% | MOLT-4 leukemia 92.6% | SR leukemia 108%

COC1=CC=CC2(OC)C3(O)CCCc4cccc(c43)N3C(=O)COC132 (stereo not given)
inactive: SK-MEL-2 melanoma 93.9% | EKVX NSCLC 98.6% | SN12C renal 101% | UO-31 renal 82.1% | TK-10 renal 96.7% | ACHN renal 105% | A498 renal 98.4% | CCRF-CEM leukemia 94.8% | MOLT-4 leukemia 97.8% | SR leukemia 109%

COc1ccc(-c2[nH]c3ccc(OC)cc3c2C=C(C#N)C#N)cc1
inactive: SK-MEL-2 melanoma 34.3% | EKVX NSCLC 36.5% | SN12C renal 63.1% | UO-31 renal 50.1% | TK-10 renal 70.4% | ACHN renal 63.9% | A498 renal 52.6% | CCRF-CEM leukemia 11.1% | MOLT-4 leukemia 27.3%
active: SR leukemia -3.05%

CSc1cccc(NC(=O)Nc2nc3c(C)cccc3s2)c1
inactive: SK-MEL-2 melanoma 98.5% | EKVX NSCLC 80.2% | SN12C renal 94.3% | UO-31 renal 84.4% | TK-10 renal 119% | ACHN renal 101% | A498 renal 106% | CCRF-CEM leukemia 106% | MOLT-4 leukemia 99.9% | SR leukemia 83.7%

Oc1ccccc1-c1nc2c3ccccc3c3ccccc3c2o1
inactive: SK-MEL-2 melanoma 110% | EKVX NSCLC 78.8% | SN12C renal 83% | UO-31 renal 61% | TK-10 renal 162% | ACHN renal 91.1% | A498 renal 114% | CCRF-CEM leukemia 82.1% | MOLT-4 leukemia 95.3% | SR leukemia 73.7%

Nc1ccc(C2=NN(C(=O)c3cc(-c4ccc(Cl)cc4)nc4ccccc34)C(c3ccc(Cl)cc3)C2)cc1 (stereo not given)
inactive: SK-MEL-2 melanoma 34.7% | EKVX NSCLC 42.8% | SN12C renal 56.5% | UO-31 renal 47.6% | TK-10 renal 55.3% | ACHN renal 54.4% | A498 renal 31.1% | CCRF-CEM leukemia 17.8% | MOLT-4 leukemia 42.6% | SR leukemia 25.7%

COCCOCCOCc1n(Cc2ccc3ccccc3n2)c2ccccc2[n+]1Cc1ccc2ccccc2n1
inactive: EKVX NSCLC 71.6% | SN12C renal 11.4% | UO-31 renal 67.3% | TK-10 renal 37.6% | ACHN renal 97.6% | A498 renal 78.1% | CCRF-CEM leukemia 31.6% | MOLT-4 leukemia 26.3%
active: SK-MEL-2 melanoma -8.51% | SR leukemia 9.58%

Cc1c(Cl)cccc1NC(=O)c1sc2nc3c(cc2c1N)CCCCC3
inactive: SK-MEL-2 melanoma 48.5% | EKVX NSCLC 42.2% | SN12C renal 44.9% | UO-31 renal 55.2% | TK-10 renal 65.6% | ACHN renal 62.5% | MOLT-4 leukemia 14.4% | SR leukemia 12.8%
active: A498 renal -3.71% | CCRF-CEM leukemia 9.59%

COc1cc(C(=O)Nc2cc(OC)c3ccn(C)c3c2)cc2c1C[C@]1(C)CC[C@@H](O)C(C)(C)[C@H]1O2
inactive: EKVX NSCLC 33.5% | SN12C renal 46.8% | TK-10 renal 36.9% | ACHN renal 18% | SR leukemia 11.5%
active: SK-MEL-2 melanoma -7.94% | UO-31 renal -5.02% | A498 renal -23.1% | CCRF-CEM leukemia 5.35% | MOLT-4 leukemia -8.72%

O=C(N/N=C/C[C@@H]1[C@@H](/C=C/[C@@H](O)COc2cccc(Cl)c2)[C@H](O)C[C@@H]1O)c1ccncc1
inactive: SK-MEL-2 melanoma 102% | EKVX NSCLC 98.4% | SN12C renal 102% | UO-31 renal 89.5% | TK-10 renal 73.2% | ACHN renal 101% | A498 renal 97.9% | CCRF-CEM leukemia 98% | MOLT-4 leukemia 83.7% | SR leukemia 92.3%

COc1cc(/C=C/C(=O)/C=C/c2cc3ccc(Cl)cc3[nH]c2=O)ccc1O
inactive: SK-MEL-2 melanoma 89.1% | EKVX NSCLC 94.4% | SN12C renal 63.9% | UO-31 renal 60.3% | TK-10 renal 98% | ACHN renal 64.8% | A498 renal 78.8% | CCRF-CEM leukemia 23% | MOLT-4 leukemia 30.3% | SR leukemia 10.8%

Cc1cnc(-c2ccc(-c3ccc(NC(=O)Nc4c(F)cc(F)cc4F)cc3F)c3c2C(=O)NC3)[nH]1
inactive: SK-MEL-2 melanoma 58.1% | EKVX NSCLC 52% | UO-31 renal 50.3% | TK-10 renal 83.6% | ACHN renal 50.4% | A498 renal 22.4% | CCRF-CEM leukemia 23.9% | MOLT-4 leukemia 18.3%
active: SN12C renal 3.34% | SR leukemia -3.54%

O=c1[nH]c2ccccc2cc1-c1nc2ccc(Cl)cc2[nH]1
active: MOLT-4 leukemia -19.7% | SR leukemia 8.43%
inactive: SK-MEL-2 melanoma 18.7% | EKVX NSCLC 22.6% | SN12C renal 48.4% | UO-31 renal 45.7% | TK-10 renal 37.5% | ACHN renal 27% | A498 renal 48.3% | CCRF-CEM leukemia 13.7%

CCOC(=O)c1c(C)nc2c(c1N)/C(=C/c1ccc[nH]1)C(=O)N2Cc1ccc(C(F)(F)F)cc1
inactive: SK-MEL-2 melanoma 75.5% | EKVX NSCLC 53.7% | SN12C renal 49.4% | UO-31 renal 35.4% | TK-10 renal 49.3% | ACHN renal 26.1% | A498 renal 57.5% | CCRF-CEM leukemia 75% | MOLT-4 leukemia 78.4% | SR leukemia 62.5%

Cc1cc2ccccc2c[n+]1CC(=O)c1ccc(-c2ccccc2)cc1
inactive: SK-MEL-2 melanoma 84.3% | EKVX NSCLC 54.8% | SN12C renal 55.4% | UO-31 renal 61.5% | TK-10 renal 68.5% | ACHN renal 79.4% | A498 renal 56.5% | CCRF-CEM leukemia 53.4% | MOLT-4 leukemia 49.3% | SR leukemia 54.7%

OCCNc1nc(NCCO)nc(Nc2ccc(C3=NN(c4cc(Cl)cc(Cl)c4)C(c4ccc(Cl)cc4)C3)cc2)n1 (stereo not given)
active: TK-10 renal -2.42% | MOLT-4 leukemia 2.38% | SR leukemia -29.5%
inactive: SK-MEL-2 melanoma 73.7% | EKVX NSCLC 20.6% | SN12C renal 25.1% | UO-31 renal 18.1% | ACHN renal 50.8% | A498 renal 71.2% | CCRF-CEM leukemia 13.3%

COc1ccc2nc3c(n2c1)C(=O)C(=O)c1ccccc1-3
inactive: TK-10 renal 48.4% | A498 renal 68.7% | CCRF-CEM leukemia 20.8%
active: SK-MEL-2 melanoma -74.7% | EKVX NSCLC -53.6% | SN12C renal -88.1% | UO-31 renal -64.4% | ACHN renal -51.3% | MOLT-4 leukemia 2.85% | SR leukemia -1.54%

NC(=N\N=C\c1ccccc1O)/C(N)=N/N=C/c1ccccc1O
inactive: SK-MEL-2 melanoma 94.8% | EKVX NSCLC 88.5% | SN12C renal 90.8% | UO-31 renal 70.2% | TK-10 renal 92.5% | ACHN renal 74.9% | A498 renal 79% | CCRF-CEM leukemia 80.1% | MOLT-4 leukemia 68.3% | SR leukemia 71.2%

COc1cc2c(cc1OC)C(Sc1ccc(Cl)cc1)c1c(nc(N)c(C#N)c1N)O2 (stereo not given)
active: SK-MEL-2 melanoma -21.1% | EKVX NSCLC 1.68% | SN12C renal 1.66% | UO-31 renal -36.3% | TK-10 renal -12.6% | ACHN renal -66.9% | CCRF-CEM leukemia -7.67% | MOLT-4 leukemia 0.994% | SR leukemia -13.3%
inactive: A498 renal 66.4%

N#Cc1ccc(N2Cc3cc(Cl)ccc3OC3=C2C(=O)N(Cc2ccccc2)C3=O)cc1
active: SK-MEL-2 melanoma -38.7% | SN12C renal -39.5% | UO-31 renal -90.5% | TK-10 renal -66.3% | ACHN renal -85.6% | CCRF-CEM leukemia -9.47% | MOLT-4 leukemia -24.7% | SR leukemia -25.7%
inactive: EKVX NSCLC 43.8% | A498 renal 129%
